The full data set covers some 7,900 targets. This sample favours those with a hit. About 0.6% of all pairs of compound and target were hits.
How the values were obtained:
Test in all cases: log2 fold change, soluble protein after heating vs DMSO (PISA); higher = thermal stabilisation; K562 cells, 10 uM, 30 min; active = over 0.2 and 3.5 SD of the protein, either way, in both replicates (recomputed)
[1] = compound: CS(=O)(=O)c1ccc(-c2cnc(N)c(C(=O)Nc3ccccc3)n2)cc1
Summary of the method: (§1)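 K562 cells at 2×10^6 cells/mL were treated with 10 μM compound for 30 min. Aliquots were heated for 3 min across 48°C-58°C, pooled, and extracted in PBS with 0.5% NP-40 at 4°C; soluble protein was the supernatant after 21,000xg for 90 min. Soluble protein was quantified by TMTpro 16plex LC-MS/MS with channel sums equalised, and reported as log2 fold change in thermal stability against DMSO controls, with values from duplicates.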

crizotinib = compound: C[C@@H](Oc1cc(-c2cnn(C3CCNCC3)c2)cnc1N)c1c(Cl)ccc(F)c1Cl [crizotinib]
Summary of the method: as §1

[2] = compound: C[C@@H]1COCCN1C2=NC(=NC(=C2)C3(CC3)S(=O)(=O)C)C4=C5C=CNC5=CC=C4
Summary of the method: as §1

[3] = compound: C[C@H](C1=CC=C(C=C1)C(=O)NC2=C3C=CNC3=NC=C2)N
Summary of the method: as §1

duvelisib = compound: C[C@H](Nc1ncnc2nc[nH]c12)c1cc2cccc(Cl)c2c(=O)n1-c1ccccc1 [duvelisib]
Summary of the method: as §1

gandotinib = compound: Cc1cc(Nc2cc(CN3CCOCC3)c3nc(C)c(Cc4ccc(Cl)cc4F)n3n2)n[nH]1 [gandotinib]
Summary of the method: as §1

tozasertib = compound: Cc1cc(Nc2cc(N3CCN(C)CC3)nc(Sc3ccc(NC(=O)C4CC4)cc3)n2)n[nH]1 [tozasertib]
Summary of the method: as §1

[4] = compound: Cc1cc(SCc2sc(-c3ccc(C(F)(F)F)cc3)nc2C)ccc1OCC(=O)O
Summary of the method: as §1

doramapimod = compound: Cc1ccc(-n2nc(C(C)(C)C)cc2NC(=O)Nc2ccc(OCCN3CCOCC3)c3ccccc23)cc1 [doramapimod]
Summary of the method: as §1

ispinesib = compound: Cc1ccc(C(=O)N(CCCN)[C@@H](c2nc3cc(Cl)ccc3c(=O)n2Cc2ccccc2)C(C)C)cc1 [ispinesib]
Summary of the method: as §1

bafetinib = compound: Cc1ccc(NC(=O)c2ccc(CN3CC[C@H](N(C)C)C3)c(C(F)(F)F)c2)cc1Nc1nccc(-c2cncnc2)n1 [bafetinib]
Summary of the method: as §1

[5] = compound: Cc1cccc(CC(=O)N2CCc3c2ccc(-c2cn(C)c4ncnc(N)c24)c3F)n1
Summary of the method: as §1

nilotinib = compound: Cc1cn(-c2cc(NC(=O)c3ccc(C)c(Nc4nccc(-c5cccnc5)n4)c3)cc(C(F)(F)F)c2)cn1 [nilotinib]
Summary of the method: as §1

[6] = compound: Cc1nc(Nc2n[nH]c3c2CN(C(=O)N[C@H](CN(C)C)c2ccccc2)C3(C)C)c2sccc2n1
Summary of the method: as §1

dasatinib = compound: Cc1nc(Nc2ncc(C(=O)Nc3c(C)cccc3Cl)s2)cc(N2CCN(CCO)CC2)n1 [dasatinib]
Summary of the method: as §1

[7] = compound: Cc1ncc(-c2ccnc(Nc3ccc(S(C)(=O)=O)cc3)n2)n1C(C)C
Summary of the method: as §1

[8] = compound: Cn1cc(-c2ccc3c(c2)CCN3C(=O)Cc2cccc(C(F)(F)F)c2)c2c(N)ncnc21
Summary of the method: as §1

[9] = compound: Cn1cc(-c2ccc3nnc(C(F)(F)c4ccc5ncccc5c4)n3n2)cn1
Summary of the method: as §1

tipifarnib = compound: Cn1cncc1[C@@](N)(c1ccc(Cl)cc1)c1ccc2c(c1)c(-c1cccc(Cl)c1)cc(=O)n2C [tipifarnib]
Summary of the method: as §1

mubritinib = compound: FC(F)(F)c1ccc(/C=C/c2nc(COc3ccc(CCCCn4ccnn4)cc3)co2)cc1 [mubritinib]
Summary of the method: as §1

Measured: log2 fold change

RBM4 (UniProt Q9BWF3)
inactive: [1] -0.024 | crizotinib -0.04 | [2] -0.081 | [3] 0.06 | duvelisib -0.058 | gandotinib -0.037 | tozasertib -0.023 | [4] 0.021 | doramapimod 0.021 | ispinesib -0.094 | bafetinib -0.049 | [5] -0.01 | nilotinib -0.047 | [6] -0.095 | dasatinib -0.033 | [7] -0.039 | [8] -0.054 | [9] -0.063 | tipifarnib -0.013 | mubritinib -0.082

SASH1 (UniProt O94885)
Sequence of UniProt O94885 (O94885 whole entry, looked up): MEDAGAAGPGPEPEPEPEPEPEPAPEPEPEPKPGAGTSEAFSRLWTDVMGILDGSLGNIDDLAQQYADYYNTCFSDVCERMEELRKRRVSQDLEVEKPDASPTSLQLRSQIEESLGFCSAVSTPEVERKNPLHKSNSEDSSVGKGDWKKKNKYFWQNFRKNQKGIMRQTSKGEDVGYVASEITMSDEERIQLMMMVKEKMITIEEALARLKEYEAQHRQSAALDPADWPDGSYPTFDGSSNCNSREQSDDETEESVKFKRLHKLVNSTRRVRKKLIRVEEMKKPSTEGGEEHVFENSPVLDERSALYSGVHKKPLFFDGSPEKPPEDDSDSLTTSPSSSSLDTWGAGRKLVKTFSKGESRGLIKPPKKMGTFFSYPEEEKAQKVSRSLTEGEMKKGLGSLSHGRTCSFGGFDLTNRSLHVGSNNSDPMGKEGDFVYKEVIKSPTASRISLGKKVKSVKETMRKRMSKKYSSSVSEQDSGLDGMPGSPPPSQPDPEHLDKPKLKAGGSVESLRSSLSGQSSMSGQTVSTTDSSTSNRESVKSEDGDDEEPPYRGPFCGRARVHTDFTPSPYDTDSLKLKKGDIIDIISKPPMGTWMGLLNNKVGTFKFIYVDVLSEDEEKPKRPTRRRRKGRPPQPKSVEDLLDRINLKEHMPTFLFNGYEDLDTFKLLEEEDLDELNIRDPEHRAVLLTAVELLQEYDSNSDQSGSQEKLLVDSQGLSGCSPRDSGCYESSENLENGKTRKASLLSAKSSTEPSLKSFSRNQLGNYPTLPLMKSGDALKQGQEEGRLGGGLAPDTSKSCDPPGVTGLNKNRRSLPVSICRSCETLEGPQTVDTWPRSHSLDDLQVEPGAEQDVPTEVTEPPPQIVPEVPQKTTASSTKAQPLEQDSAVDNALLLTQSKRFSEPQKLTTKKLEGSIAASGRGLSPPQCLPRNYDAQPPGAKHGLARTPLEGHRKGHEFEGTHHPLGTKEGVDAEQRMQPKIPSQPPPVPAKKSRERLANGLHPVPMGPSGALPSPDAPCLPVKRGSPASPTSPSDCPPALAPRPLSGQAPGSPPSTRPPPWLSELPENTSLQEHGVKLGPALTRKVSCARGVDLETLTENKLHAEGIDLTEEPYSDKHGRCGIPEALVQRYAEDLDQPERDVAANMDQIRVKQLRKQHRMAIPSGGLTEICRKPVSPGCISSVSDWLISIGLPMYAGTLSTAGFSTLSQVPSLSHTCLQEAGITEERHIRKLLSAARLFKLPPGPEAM
inactive: [1] 0.023 | crizotinib -0.122 | [2] -0.077 | [3] -0.024 | duvelisib 0.032 | gandotinib -0.028 | tozasertib 0.088 | [4] 0.198 | doramapimod -0.031 | ispinesib -0.116 | bafetinib -0.052 | [5] -0.006 | nilotinib -0.079 | [6] -0.071 | dasatinib -0.046 | [7] 0.034 | [8] 0.011 | [9] 0.073 | tipifarnib 0.025 | mubritinib 0.032

RTF2 (UniProt Q9BY42)
inactive: [1] -0.005 | crizotinib 0.234 | [2] -0.061 | [3] -0.089 | duvelisib 0.116 | gandotinib 0.104 | tozasertib 0.166 | [4] -0.003 | doramapimod -0.083 | ispinesib 0.151 | bafetinib -0.074 | [5] -0.001 | nilotinib -0.045 | [6] -0.125 | dasatinib -0.012 | [7] 0.039 | [8] -0.071 | [9] -0.039 | tipifarnib -0.065 | mubritinib -0.047

RIC8A isoform 3 (UniProt Q9NPQ8)
inactive: [1] 0.042 | crizotinib -0.085 | [2] -0.036 | [3] 0.094 | duvelisib 0.036 | gandotinib -0.038 | tozasertib 0.177 | [4] 0.193 | doramapimod 0.094 | ispinesib -0.145 | bafetinib 0.042 | [5] -0.062 | nilotinib -0.041 | [6] -0.043 | dasatinib -0.108 | [7] 0.088 | [8] 0.03 | [9] 0.014 | tipifarnib -0.1 | mubritinib -0.095

RPP25L (UniProt Q8N5L8)
inactive: [1] -0.031 | crizotinib 0.059 | [2] -0.014 | [3] 0.145 | duvelisib 0.06 | gandotinib 0.045 | tozasertib -0.01 | [4] -0.019 | doramapimod -0.005 | ispinesib -0.027 | bafetinib 0.143 | [5] -0.04 | nilotinib 0.044 | [6] -0.087 | dasatinib 0.09 | [7] -0.031 | [8] -0.058 | [9] 0.004 | tipifarnib 0.044 | mubritinib -0.004

RAB9A (UniProt P51151)
Sequence of UniProt P51151 (P51151 whole entry, looked up): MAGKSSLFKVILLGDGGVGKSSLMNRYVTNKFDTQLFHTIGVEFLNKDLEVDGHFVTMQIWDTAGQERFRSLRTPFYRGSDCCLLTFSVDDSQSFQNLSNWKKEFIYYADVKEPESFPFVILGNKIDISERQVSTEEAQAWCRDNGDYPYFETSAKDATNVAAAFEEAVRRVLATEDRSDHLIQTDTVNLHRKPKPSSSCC
inactive: [1] 0.007 | crizotinib -0.119 | [2] -0.006 | [3] -0.044 | duvelisib 0.04 | gandotinib 0 | tozasertib 0.018 | [4] 0.016 | doramapimod 0.018 | ispinesib -0.168 | bafetinib -0.073 | [5] -0.021 | nilotinib -0.01 | [6] 0.012 | dasatinib 0.002 | [7] 0.002 | [8] 0.104 | [9] 0.001 | tipifarnib 0.001 | mubritinib 0.002

RAB5C isoform 2 (UniProt P51148)
inactive: [1] -0.015 | crizotinib 0.099 | [2] 0.015 | [3] -0.092 | duvelisib 0.011 | gandotinib -0.021 | tozasertib -0.029 | [4] 0.014 | doramapimod 0.013 | ispinesib 0.054 | bafetinib -0.005 | [5] -0.021 | nilotinib 0.019 | [6] -0.019 | dasatinib 0.014 | [7] -0.003 | [8] 0.043 | [9] -0.027 | tipifarnib 0.006 | mubritinib 0.031

RBM26 isoform 2 (UniProt Q5T8P6)
Sequence of UniProt Q5T8P6 (Q5T8P6 whole entry, looked up): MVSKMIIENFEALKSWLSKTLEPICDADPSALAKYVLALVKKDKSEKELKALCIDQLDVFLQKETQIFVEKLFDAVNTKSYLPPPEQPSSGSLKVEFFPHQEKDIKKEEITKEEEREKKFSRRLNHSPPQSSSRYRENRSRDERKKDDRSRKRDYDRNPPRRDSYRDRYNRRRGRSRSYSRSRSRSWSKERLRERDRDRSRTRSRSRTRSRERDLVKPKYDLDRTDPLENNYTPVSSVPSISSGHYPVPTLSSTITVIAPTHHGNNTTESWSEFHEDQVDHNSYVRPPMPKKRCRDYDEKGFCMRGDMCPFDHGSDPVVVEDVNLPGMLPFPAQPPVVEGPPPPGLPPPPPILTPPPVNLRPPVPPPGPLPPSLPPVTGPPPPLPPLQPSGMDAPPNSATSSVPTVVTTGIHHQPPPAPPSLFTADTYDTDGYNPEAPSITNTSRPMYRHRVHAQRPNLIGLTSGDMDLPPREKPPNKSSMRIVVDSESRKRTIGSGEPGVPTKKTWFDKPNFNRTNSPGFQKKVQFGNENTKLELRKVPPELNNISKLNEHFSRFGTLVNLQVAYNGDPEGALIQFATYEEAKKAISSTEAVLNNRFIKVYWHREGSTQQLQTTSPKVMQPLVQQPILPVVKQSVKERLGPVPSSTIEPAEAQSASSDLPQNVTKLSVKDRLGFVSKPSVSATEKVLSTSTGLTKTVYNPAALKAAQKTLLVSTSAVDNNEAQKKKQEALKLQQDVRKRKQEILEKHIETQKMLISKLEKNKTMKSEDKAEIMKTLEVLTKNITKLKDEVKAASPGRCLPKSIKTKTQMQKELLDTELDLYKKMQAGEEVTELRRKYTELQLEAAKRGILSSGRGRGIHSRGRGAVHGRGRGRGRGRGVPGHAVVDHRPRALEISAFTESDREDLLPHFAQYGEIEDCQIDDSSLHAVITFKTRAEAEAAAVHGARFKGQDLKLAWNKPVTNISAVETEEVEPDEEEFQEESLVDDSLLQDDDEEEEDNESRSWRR
inactive: [1] -0.012 | crizotinib 0.03 | [2] 0.374 | [3] -0.154 | duvelisib 0.022 | gandotinib -0.056 | tozasertib 0.036 | [4] 0.136 | doramapimod -0.036 | ispinesib -0.089 | bafetinib -0.003 | [5] 0.058 | nilotinib -0.088 | [6] -0.432 | dasatinib -0.176 | [7] 0.021 | [8] 0.12 | [9] 0.168 | tipifarnib -0.033 | mubritinib 0.045

RPS13 (UniProt P62277)
inactive: [1] -0.053 | crizotinib 0.076 | [2] -0.548 | [3] 0.403 | duvelisib -0.201 | gandotinib 0.296 | tozasertib 0.021 | [4] -0.013 | doramapimod 0.247 | ispinesib -0.195 | bafetinib 0.342 | [5] 0 | nilotinib 0.017 | [6] 0.221 | dasatinib 0.088 | [7] -0.051 | [8] -0.237 | [9] -0.089 | tipifarnib 0.204 | mubritinib -0.184

SACM1L (UniProt Q9NTJ5)
Sequence of UniProt Q9NTJ5 (Q9NTJ5 whole entry, looked up): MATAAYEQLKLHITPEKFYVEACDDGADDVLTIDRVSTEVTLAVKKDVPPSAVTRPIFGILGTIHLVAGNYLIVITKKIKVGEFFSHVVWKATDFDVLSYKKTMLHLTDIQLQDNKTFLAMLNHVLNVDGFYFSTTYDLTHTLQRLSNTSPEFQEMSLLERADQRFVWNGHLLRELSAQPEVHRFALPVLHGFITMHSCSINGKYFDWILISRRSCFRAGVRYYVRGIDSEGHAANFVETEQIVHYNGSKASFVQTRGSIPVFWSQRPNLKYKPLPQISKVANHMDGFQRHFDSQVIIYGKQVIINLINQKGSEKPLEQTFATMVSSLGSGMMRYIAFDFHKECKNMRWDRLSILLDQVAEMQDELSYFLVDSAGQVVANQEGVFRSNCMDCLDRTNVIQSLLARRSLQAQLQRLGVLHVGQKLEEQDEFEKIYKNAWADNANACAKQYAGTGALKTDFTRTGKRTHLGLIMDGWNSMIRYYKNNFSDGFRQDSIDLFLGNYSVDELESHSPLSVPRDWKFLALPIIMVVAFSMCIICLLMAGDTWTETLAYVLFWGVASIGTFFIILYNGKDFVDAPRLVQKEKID
inactive: [1] 0.026 | crizotinib 0 | [2] 0.062 | [3] -0.094 | duvelisib 0.031 | gandotinib -0.065 | tozasertib 0.058 | [4] 0.005 | doramapimod -0.055 | ispinesib -0.096 | bafetinib -0.011 | [5] -0.022 | nilotinib 0.044 | [6] -0.002 | dasatinib 0.012 | [7] 0.012 | [8] -0.009 | [9] 0 | tipifarnib -0.024 | mubritinib -0.002

RBM26 isoform 3 (UniProt Q5T8P6)
inactive: [1] 0.066

RSRC1 (UniProt Q96IZ7)
active: [3] -0.386 | [6] -2.01
inactive: [1] 0.007 | crizotinib -0.059 | [2] 0.027 | duvelisib 0.086 | gandotinib 0.176 | tozasertib -0.079 | [4] -0.034 | doramapimod 0.051 | ispinesib 0.037 | bafetinib 0.042 | [5] -0.05 | nilotinib 0.06 | dasatinib 0.028 | [7] -0.024 | [8] 0.003 | [9] -0.021 | tipifarnib 0.038 | mubritinib 0.012

SGPL1 (UniProt O95470)
inactive: [1] 0.095 | crizotinib 0.077 | [2] -0.034 | [3] 0.011 | duvelisib 0.019 | gandotinib 0.259 | tozasertib -0.089 | [4] 0.024 | doramapimod 0.084 | ispinesib 0.077 | bafetinib 0.009 | [5] -0.013 | nilotinib 0.024 | [6] -0.017 | dasatinib 0.016 | [7] -0.029 | [8] -0.005 | [9] -0.071 | tipifarnib 0.151 | mubritinib 0.034

RIOK3 (UniProt O14730)
Sequence of UniProt O14730 (O14730 whole entry, looked up): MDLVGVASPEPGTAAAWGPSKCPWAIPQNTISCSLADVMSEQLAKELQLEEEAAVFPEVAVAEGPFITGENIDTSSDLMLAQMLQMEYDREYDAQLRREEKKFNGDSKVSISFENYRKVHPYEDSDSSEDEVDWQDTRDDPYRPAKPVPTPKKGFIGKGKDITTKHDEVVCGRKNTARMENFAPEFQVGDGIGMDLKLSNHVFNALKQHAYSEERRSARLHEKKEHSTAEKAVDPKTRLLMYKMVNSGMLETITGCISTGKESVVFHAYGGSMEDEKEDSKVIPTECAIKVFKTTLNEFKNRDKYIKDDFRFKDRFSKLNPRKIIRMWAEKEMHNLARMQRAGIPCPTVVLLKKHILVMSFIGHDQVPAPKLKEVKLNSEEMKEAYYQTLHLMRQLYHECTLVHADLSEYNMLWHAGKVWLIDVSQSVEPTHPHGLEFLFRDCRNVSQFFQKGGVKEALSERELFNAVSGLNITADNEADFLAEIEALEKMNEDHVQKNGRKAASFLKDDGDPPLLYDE
inactive: [1] -0.004 | crizotinib -0.031 | [2] 0.029 | [3] -0.026 | duvelisib 0.034 | gandotinib 0.086 | tozasertib -0.033 | [4] -0.011 | doramapimod -0.019 | ispinesib -0.004 | bafetinib -0.004 | [5] -0.02 | nilotinib -0.017 | [6] 0.06 | dasatinib 0.053 | [7] -0.01 | [8] 0.018 | [9] -0.005 | tipifarnib 0.002 | mubritinib 0.017

RPS4X (UniProt P62701)
inactive: [1] -0.027 | crizotinib 0.021 | [2] -0.378 | [3] 0.333 | duvelisib -0.211 | gandotinib 0.264 | tozasertib 0.039 | [4] -0.023 | doramapimod 0.18 | ispinesib -0.141 | bafetinib 0.332 | [5] 0 | nilotinib 0.051 | [6] 0.206 | dasatinib 0.061 | [7] -0.048 | [8] -0.251 | [9] -0.079 | tipifarnib 0.112 | mubritinib -0.105

RUFY1 (UniProt Q96T51)
Sequence of UniProt Q96T51 (Q96T51 whole entry, looked up): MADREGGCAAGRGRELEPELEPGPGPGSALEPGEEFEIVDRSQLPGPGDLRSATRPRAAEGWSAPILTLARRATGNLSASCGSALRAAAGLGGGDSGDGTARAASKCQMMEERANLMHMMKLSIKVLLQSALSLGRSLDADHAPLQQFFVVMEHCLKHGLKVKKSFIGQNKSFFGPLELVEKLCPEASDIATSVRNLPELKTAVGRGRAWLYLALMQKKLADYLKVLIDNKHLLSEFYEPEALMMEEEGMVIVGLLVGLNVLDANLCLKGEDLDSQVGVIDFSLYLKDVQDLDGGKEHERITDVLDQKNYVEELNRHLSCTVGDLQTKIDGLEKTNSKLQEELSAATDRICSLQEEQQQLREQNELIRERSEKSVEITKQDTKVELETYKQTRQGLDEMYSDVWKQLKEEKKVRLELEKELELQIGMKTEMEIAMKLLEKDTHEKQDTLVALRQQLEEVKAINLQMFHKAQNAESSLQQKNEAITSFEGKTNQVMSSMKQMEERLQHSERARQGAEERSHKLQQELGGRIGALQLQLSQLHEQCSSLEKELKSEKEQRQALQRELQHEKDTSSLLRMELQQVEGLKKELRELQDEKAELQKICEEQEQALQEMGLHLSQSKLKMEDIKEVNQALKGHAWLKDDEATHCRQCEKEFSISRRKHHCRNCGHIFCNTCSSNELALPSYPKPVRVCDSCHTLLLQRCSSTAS
inactive: [1] -0.04 | crizotinib -0.003 | [2] -0.034 | [3] 0.075 | duvelisib -0.005 | gandotinib -0.029 | tozasertib 0.166 | [4] 0.118 | doramapimod 0.032 | ispinesib -0.065 | bafetinib -0.052 | [5] 0.077 | nilotinib -0.066 | [6] -0.086 | dasatinib -0.11 | [7] 0.067 | [8] -0.061 | [9] 0.05 | tipifarnib -0.062 | mubritinib -0.001

SAMD4B (UniProt Q5PRF9)
Sequence of UniProt Q5PRF9 (Q5PRF9 whole entry, looked up): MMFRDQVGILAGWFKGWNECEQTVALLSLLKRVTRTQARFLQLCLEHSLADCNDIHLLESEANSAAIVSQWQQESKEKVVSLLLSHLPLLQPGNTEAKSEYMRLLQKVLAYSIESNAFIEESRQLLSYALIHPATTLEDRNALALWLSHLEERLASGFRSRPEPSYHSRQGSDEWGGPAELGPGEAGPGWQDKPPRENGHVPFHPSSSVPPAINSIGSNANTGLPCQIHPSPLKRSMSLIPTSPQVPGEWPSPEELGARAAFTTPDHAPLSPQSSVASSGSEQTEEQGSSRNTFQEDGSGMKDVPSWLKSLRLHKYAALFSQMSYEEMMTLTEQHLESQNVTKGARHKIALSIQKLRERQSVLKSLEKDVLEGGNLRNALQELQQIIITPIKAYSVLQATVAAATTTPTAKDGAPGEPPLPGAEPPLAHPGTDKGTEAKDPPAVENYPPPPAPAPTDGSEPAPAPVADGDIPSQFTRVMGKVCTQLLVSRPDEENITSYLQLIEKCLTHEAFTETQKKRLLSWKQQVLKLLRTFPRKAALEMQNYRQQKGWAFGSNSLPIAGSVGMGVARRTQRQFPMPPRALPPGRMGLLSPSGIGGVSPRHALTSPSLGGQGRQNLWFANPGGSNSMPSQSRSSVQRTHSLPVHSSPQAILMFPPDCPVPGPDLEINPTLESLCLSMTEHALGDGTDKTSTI
active: crizotinib -0.527
inactive: [1] -0.102 | [2] -0.036 | [3] 0.009 | duvelisib -0.067 | gandotinib -0.135 | tozasertib -0.154 | [4] 0.029 | doramapimod 0.073 | ispinesib -0.082 | bafetinib -0.436 | [5] 0.125 | nilotinib -0.167 | [6] -0.312 | dasatinib -0.296 | [7] 0.002 | [8] -0.072 | [9] -0.042 | tipifarnib 0.09
